# From PubChem BioAssay AID1479 (National Center for Advancing Translational Sciences (NCATS), 2009)
# Several values for one entry are separate records, joined by “and”; a condition that tells them apart may be missing. Equal entries are not always repeated. Hit rate of the full screen: of about 280,000 compounds, about 820 (0.29%) were called active. Entries that show only a call come without a potency. Not shown: some 1% with an inconclusive outcome. The sample holds actives, similar compounds and a random draw of the others, so the mix is not that of the screen. Calls follow the shape of the dose curve; as a rule, active = well fitted curve in either direction with a large enough effect; inconclusive = small, poorly fitted or top-dose-only effect; inactive = flat fitted curve, though single readings scatter. A structure can be active in one record and inactive in another.
# Assay: Total Fluorescence Counterscreen for Inhibitors of the Interaction of Thyroid Hormone Receptor and Steroid Receptor Coregulator 2
# Details: TRb/SRC2 Texas Red total fluorescence interference; series mostly up to 106 µM
# Source text: NIH Molecular Libraries Probe Production Network [MLPCN]
# NIH Chemical Genomics Center [NCGC]
# Assay Provider: R. Kip Guy, St. Jude Children's Research Hospital
# Thyroid receptor (TR) regulates many homeostatic processes including basal metabolism, cardiovascular function, body weight, and lipid trafficking. TR modulators are potential therapeutics for obesity and hyperlipidemias but current thyroid analogs have undesirable side effects, particularly cardiac stimulation. To identify inhibitors that specifically prevent the interaction of TR with the steroid receptor […] 2 (SRC2), a fluorescence polarization assay was screened. This assay detects interaction of the ligand-binding domain of human TRb with a Texas Red labeled SRC2 peptide, corresponding to a 20 amino acid region of the nuclear receptor interaction domain (Arnold et al., 2006). Total fluorescence (555 nm excitation and 632 nm emission) was measured to identify potential fluorescent and light absorbing compounds. Such compounds may be artifacts that interfere with the fluorescence polarization assay.
# Arnold, L. A.; Estebanez-Perpina, E.; Togashi, M.; Shelat, A.; Ocasio, C. A.; McReynolds, A. C.; Nguyen, P.; Baxter, J. D.; Fletterick, R. J.; Webb, P.; Guy, R. K. A high-throughput screening method to identify small molecule inhibitors of thyroid hormone receptor coactivator binding. Sci STKE 2006, p 13.
# NCGC Assay Protocol Summary:
# For screening, 5 uL/well 0.6 uM TRb and 20 nM SRC2 Texas Red in protein buffer (20mM Tris hydrochloride, 100mM NaCl, 10% glycerol, 1mM EDTA, 0.01% NP-40, 1mM DTT, 1uM T3 and 5% DMSO) was dispensed into black solid 1536-well plates (Grenier) using a solenoid-based dispenser. Following transfer of 23 nL compound or DMSO vehicle by a pin tool, the plates were centrifuged 15 s at 1000 RPM and incubated 5 hr at ambient temperature. The plates were read by an Envision (Perkin Elmer) to detect fluorescence polarization of SRC2 Texas Red (555 nm excitation and 632 nm emission). Data were normalized to unbound (all components except TRb) and bound SRC2 Texas Red controls. Total fluorescence (TF) was calculated as follows: TF = S + 2P where S and P are fluorescence readings in the parallel and perpendicular channels, respectively.
# Keywords: NIH Roadmap, MLPCN, MLI, MLSMR, qHTS, NCGC, qHTS, thyroid hormone receptor, steroid receptor coactivator, fluorescence polarization
# Potency is read from the fitted curve at half-maximal effect; tags tell the direction and shape of the fitted curve or compound fluorescence and quenching.
row,SMILES,Potency
1,Cc1c(-c2nc(-c3ccc4c(c3)OCO4)no2)nnn1-c1ccc(Br)cc1F,inactive
2,Cc1ccc(Cl)cc1N(C)C(=O)Cn1nc(Cc2cccnc2)c2ccccc2c1=O,inactive
3,CCOc1cc(NC(=O)c2ccco2)c(OCC)cc1NC(=O)COc1ccccc1,inactive
4,Cc1ccc(C(=O)Nc2cc3c(cc2N2CCCC2)n(C)c(=O)c(=O)n3C)cc1,inactive
5,Cc1cc2oc(=O)cc(CN3CCN(S(=O)(=O)c4cccs4)CC3)c2cc1C(C)C,7.08 µM [quencher] (active)
6,CCCNC(=O)C(CC)n1nc(CC)n2c(cc3oc(C)cc32)c1=O (stereo unspecified),22.4 µM [quencher] (active)
7,CCOCCCNC(=O)c1c(NC(=O)Cc2coc3c(C)c(C)ccc23)sc2c1CCC2,inactive
8,Cc1ccc(C)c2sc(NC(=O)c3ccc(S(=O)(=O)N4CCCC4)cc3)nc12,inactive
9,Cc1ccc(Cn2c(CNC(=O)Cc3cccc(C)c3)nc3cccnc32)cc1,inactive
10,COc1cc(C(=O)NCC(c2ccc(Cl)cc2)N2CCOCC2)cc(OC)c1OC (stereo unspecified),inactive
11,COc1ccc(CCNC(=O)c2cc3cccc4c3n2CC(C)S4)c(OC)c1OC (stereo unspecified),inactive
12,CC(C)Sc1oc(-c2cccs2)nc1S(=O)(=O)c1ccc(Cl)cc1,inactive
13,CCCC(=O)Nc1ccc(NC(=O)c2sc3ccccc3c2Cl)cc1,1.26 µM [quencher] (active)
14,Cn1c(SCC(=O)N2CCCc3ccccc32)ncc(C(=O)Nc2ccc(F)cc2)c1=O,inactive
15,Cc1ccc(C)c(Oc2c(C(F)(F)F)oc3c(CN4CCN(C)CC4)c(O)ccc3c2=O)c1,inactive
16,Cc1ccccc1OCCSc1nc2ccc(NC(=O)c3ccco3)cc2s1,inactive
17,CCOc1ccccc1NC(=O)Cn1c(=O)n(-c2cccc(C)c2)c(=O)c2c1c1cc(OC)ccc1n2C,inactive
18,CCn1c(=O)c(=O)n(CC)c2cc(N3CCCCC3)c(NC(=O)c3ccc(Cl)cc3)cc21,inactive
19,O=C(Nc1ccc(N2CCOCC2)cc1)c1ccc2c(c1)OCO2,inactive
20,CC(C)(C)c1ccc(C(=O)NCC(c2ccc(Cl)cc2)N2CCOCC2)cc1 (stereo unspecified),10 µM [quencher] (active)
21,O=C(CCn1c(=O)oc2ccccc21)Nc1ccon1,inactive

row,SMILES,Potency
1,O=C(COc1ccc(Cl)cc1)Nc1ccccc1OCc1cc(=O)n2ccccc2n1,inactive
2,Cc1ccc(S(=O)(=O)n2nc(-c3ccc(Cl)cc3)nc2NCc2ccccc2)cc1,1000 µM [quencher] (active)
3,COc1ccc(CNc2nc(-c3ccc(Cl)cc3)nn2S(=O)(=O)c2ccc(C)cc2)cc1,inactive
4,COC(=O)c1cc(NC(=O)c2sc3ccccc3c2Cl)cc(C(=O)OC)c1,inactive
5,CCOC(=O)c1ccc2c(c1)N(Cc1cccc(OC)c1)C(=O)c1ccccc1S2(=O)=O,inactive
6,COc1ccc(OC)c(NC(=O)CSC2=Nc3ccccc3C3=NC(CC(=O)NCc4ccc(F)cc4)C(=O)N23)c1 (stereo unspecified),inactive
7,O=C(/C=C/Nc1ccccc1OC(F)(F)F)C(F)(F)F,inactive
8,O=C(NCC(c1ccc2c(c1)OCO2)N1CCN(c2ccccc2)CC1)C(=O)Nc1ccccc1F (stereo unspecified),inactive
9,Cc1nn(-c2ccc(F)cc2)c(-n2cccc2)c1C(=O)N1CCN(c2ccccc2)CC1,inactive
10,C=Cc1ccc(Cn2c(C(=O)O)c(CNC3CCCC3)c3ccc(C)cc32)cc1,inactive
11,CCS(=O)(=O)N1CCc2cc(C(=O)NCc3ccc(C)cc3)ccc21,inactive
12,CCCCn1cc(S(=O)(=O)c2ccc(OCC)cc2)c(=O)c2cc(OC)c(OC)cc21,inactive
13,C[Si](C)(C)N[Si](C)(C)C,inactive
14,COc1c(O)c2c(=O)cc(OC)c3c4c(OC)cc(=O)c5c(O)c(OC)c6c(c(c1C[C@@](C)(O)[C@H]6C(C)=O)c23)c54,44.7 µM [fluorescent] (active)
15,CCOc1ccc(CCNC(=O)C(CC)n2nc(C)n3c(cc4sccc43)c2=O)cc1OCC (stereo unspecified),inactive
16,COc1ccc(-c2nn(CC(=O)Nc3ccccc3F)c3c2cnc2ccc(F)cc23)cc1,inactive
17,Cc1ccc(S(=O)(=O)N(Cc2nc(-c3ccc(Cl)cc3)no2)C2CCCCC2)cc1,inactive
18,CC1(C)C(=O)N(Cl)C(=O)N1Cl,inactive
19,O=C(Nc1ccc2c(c1)OCO2)c1ccc(N2C(=O)c3ccccc3C2=O)cc1,0.0079 µM [quencher] (active)
20,Cc1cccc(C(C)C)c1NC(=O)C(NS(=O)(=O)c1cccc2nsnc12)c1ccccc1 (stereo unspecified),inactive
21,CCOc1cc(NC(=S)NCc2ccco2)c(OCC)cc1NC(=O)c1ccco1,inactive

row,SMILES,Potency
1,COc1cc(OC)c(-n2c(C)cc(C=O)c2C)cc1Cl,inactive
2,CC(C)(C)OC(=O)N1CCC(c2c(C(=O)NCc3ccccn3)cnn2-c2ccc(F)cc2)CC1,inactive
3,O=C(NCC(c1ccc(Cl)cc1)N1CCOCC1)c1ccccc1F (stereo unspecified),inactive
4,Cn1nnnc1SCCCNCc1ccc(Cl)cc1,inactive
5,CCC(=O)N1N=C(c2ccc(OC)cc2)CC1c1cn(-c2ccccc2)nc1-c1cccs1 (stereo unspecified),inactive
6,CCOC(=O)C1CCN(c2nc3c(S(=O)(=O)c4ccc(CC)cc4)nnn3c3ccc(Cl)cc23)CC1,inactive
7,CCOC(=O)c1c(NC(=O)Cc2coc3ccc(CC)cc23)sc2c1CCC2,inactive
8,COc1ccc(-c2c(C)nn3c(N4CCC(C(=O)N5CCCCC5)CC4)cc(C)nc23)cc1OC,inactive
9,O=C(Nc1ccon1)c1sc2ccccc2c1Cl,inactive
10,CCOc1ccccc1CNC(=O)C1CCCN(S(=O)(=O)c2ccc3c(ccn3C)c2)C1 (stereo unspecified),inactive
11,Cc1ccc(C)c(N2CCN(S(=O)(=O)c3ccc4c(c3)C(C(C)C)C(=O)N4)CC2)c1 (stereo unspecified),inactive
12,CCOC(=O)c1ccc(NC(=O)CCS(=O)(=O)c2ccc3c(c2)oc(=O)n3C)cc1,inactive
13,CN(C)S(=O)(=O)c1cccc(NC(=S)N/N=C/C(=O)c2ccccc2)c1,4.47 µM [quencher] (active)
14,COc1ccc(Cl)cc1NC(=O)CCn1c(=O)c2cccn2c2ccccc21,inactive
15,COc1ccc(N2CCN(c3nc(-c4ccccc4F)nc4ccccc34)CC2)cc1,inactive
16,CCc1ccccc1N1C(=O)CN(S(=O)(=O)CC)CC1(C)C(=O)NC1CCCCC1 (stereo unspecified),17.8 µM [quencher] (active)
17,O=C(Cn1c(=O)n(Cc2cccs2)c(=O)c2cccnc21)Nc1ccc(F)cc1,inactive
18,CCOc1cccc(C(=O)Nc2nnc(S(=O)(=O)N(C)c3ccc(C)cc3)s2)c1,inactive
19,Oc1c(Cl)cc(Cl)c(Cl)c1Cc1c(O)c(Cl)cc(Cl)c1Cl,inactive and 44.7 µM [quencher] (active)
